Results filed as inconclusive are left out. Entries that show only a call come without a potency. Active and inactive are the calls of the source. Calls come from the whole dose curve; as a rule, active = well fitted inhibition curve with a large enough effect; inconclusive = small, poorly fitted or top-dose-only effect; inactive = flat fitted curve, though single readings scatter. Where a SMILES comes first, the peptide text is derived from it. Bridges are numbered along the chain shown (N, C = ends). [ ]: non-standard residue; d: D form. The star is where a group is joined. X2 = CC[C@H](C)CCCCC(=O)*; Dab = NCC[C@H](N)C(=O)O
Potency is the fitted concentration of half-maximal effect.

Sequence of Voltage-gated inwardly rectifying potassium channel KCNH2 (Homo sapiens) (Q12809 whole entry, looked up): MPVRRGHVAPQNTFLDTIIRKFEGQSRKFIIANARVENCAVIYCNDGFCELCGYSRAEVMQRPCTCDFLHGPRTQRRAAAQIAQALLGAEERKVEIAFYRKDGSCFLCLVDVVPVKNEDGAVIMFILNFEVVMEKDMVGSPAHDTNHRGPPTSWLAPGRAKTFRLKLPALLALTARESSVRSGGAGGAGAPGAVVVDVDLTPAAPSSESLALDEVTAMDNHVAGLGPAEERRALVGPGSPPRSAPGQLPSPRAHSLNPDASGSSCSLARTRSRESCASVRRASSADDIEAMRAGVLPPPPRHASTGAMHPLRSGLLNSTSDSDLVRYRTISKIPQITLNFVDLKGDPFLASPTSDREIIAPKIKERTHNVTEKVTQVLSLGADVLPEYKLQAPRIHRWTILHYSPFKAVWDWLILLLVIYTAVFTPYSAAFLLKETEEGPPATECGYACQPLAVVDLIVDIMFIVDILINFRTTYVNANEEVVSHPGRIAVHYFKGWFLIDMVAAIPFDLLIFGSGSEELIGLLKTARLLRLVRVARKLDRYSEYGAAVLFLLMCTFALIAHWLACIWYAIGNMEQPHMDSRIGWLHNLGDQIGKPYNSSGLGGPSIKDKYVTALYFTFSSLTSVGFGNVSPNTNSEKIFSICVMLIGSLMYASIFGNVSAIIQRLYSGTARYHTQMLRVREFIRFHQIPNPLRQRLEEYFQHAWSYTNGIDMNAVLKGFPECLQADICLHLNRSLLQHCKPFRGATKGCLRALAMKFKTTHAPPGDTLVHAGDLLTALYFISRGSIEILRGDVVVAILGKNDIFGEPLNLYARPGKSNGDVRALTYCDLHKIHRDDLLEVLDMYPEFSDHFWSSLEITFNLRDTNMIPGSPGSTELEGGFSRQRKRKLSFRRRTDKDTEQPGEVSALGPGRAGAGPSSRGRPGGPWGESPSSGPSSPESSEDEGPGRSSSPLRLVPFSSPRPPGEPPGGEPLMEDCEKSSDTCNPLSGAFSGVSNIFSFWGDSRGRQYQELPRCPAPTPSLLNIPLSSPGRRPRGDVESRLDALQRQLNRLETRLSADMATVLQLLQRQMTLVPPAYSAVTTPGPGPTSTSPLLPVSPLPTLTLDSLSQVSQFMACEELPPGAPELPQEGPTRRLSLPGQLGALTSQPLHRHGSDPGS

This experiment has as its target Voltage-gated inwardly rectifying potassium channel KCNH2 (Homo sapiens) (UniProt Q12809). Briefly: qHTS Assay for Small Molecule Inhibitors of the Human hERG Channel Activity (AID 588834).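 Note: lower thallium flux fluorescence means stronger hERG block; nearly all actives have a fitted effect of over 50% in size.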 As to conditions: U2OS BacMam hERG, FluxOR thallium flux fluorescence; series mostly up to 46.1 µM. An excerpt:
NIH Chemical Genomics Center [NCGC]
National Institutes of Environmental Health Sciences [NIEHS]
National Toxicology Program [NTP]
We have developed a 1536-well cell-based assay for quantitative high throughput screening (qHTS) to determine in vitro hERG channel blockage as a measure of cardio toxicity with small molecules. This particular assay uses the U2OS cell line which is derived from human osteosarcoma.
NCGC Assay Protocol Summary:
HERG assay (FluxORTM thallium flux assay) was initially developed by Invitrogen/Molecular Probes, and then miniaturized into 1536-well plate in a homogeneous format by NCGC. This assay measures the activity of potassium channel using thallium dye (FluxOR) flux as surrogate measurement for potassium into the cells with a FDSS-7000 kinetic plate reader (Hamamatsu Corp., Hamamatsu City, Japan). The hERG ion channel is transduced into mammalian cells (U2OS) using a baculovirus (Bacmam) construct harboring the hERG K+ ion channel. So far we screened LOPAC1280 library (Sigma), the NTP collection of 1408 compounds, and the NCGC Pharmaceutical Collection (NPC), in which many well defined HERG blockers are present. The rank order potencies of many of these compounds are similar to that of other HERG assays (membrane potential, Rb+ flux, patch clamp, etc). This quick and homogeneous assay is also found to be sensitive, specific, and robust.
Using the FluxORTM thallium flux assay, the activity of potassium channel using thallium dye (FluxOR) flux as surrogate measurement for potassium into the cells was measured in the U2OS cell line transduced with hERG K+ ion channel using a baculovirus (Bacmam) using Opti-MEM medium (Invitrogen) containing 2% fetal calf serum (FCS, HyCone) following loading buffer addition, compound treatment for around 10 minutes and finally adding stimulation buffer. The assay was performed in black clear Kalypsys 1536-well plates. In the screen, Astemizole was used as positive controls. Library compounds were measured for their ability to cause hERG channel blockage in the cell line, as reflected by a decrease in fluorescence intensity, in a concentration-dependent manner. […] AC50 values were determined from concentration-response data modeled with the standard Hill equation.
qHTS protocol for hERG-U2OS cellular assay
[Step] [Parameter] [Value] [Description]
1. Day 1: Replace medium in 70-80% confluent T225 flask with 2.5 mL of hERG-BacMam virus plus 12.5 mL of phosphate buffered saline (PBS) (corresponding roughly to a multiplicity of infection ratio of 100 virus particles/cell)
2. Incubation: 4 hrs @ room Temperature in Dark
3. Reagent; Remove virus; wash once with 25 ml DPBS
4. Reagent; 35 ml culture medium
5. Incubation; 37 °C overnight
6. Day2: Reagent; 3 uL; 2000 U2OS cells/well
7. Time; 4 hr; 37 °C incubation
8. Loading buffer; 1 uL; 0.7X;
9. Incubation: 1hr @ RT in Dark.
12. Time; 10min; 37 °C incubation
13. Read fluorescence Intensity on FDSS for 10 Sec with 1 sec interval
14. Reagent; 1 uL; stimulation buffer
15. Read fluorescence Intensity on FDSS for 2 min with 1 sec interval
16. Detection; Fluorescence Intensity; FDSS
For the molecule `CC(=O)N=c1sc(S(N)(=O)=O)nn1C`, the Potency entry is “inactive”.

In the case of `Nc1nccs1`, the Potency entry is “inactive”.

Regarding `CC(C)[C@@H]1CC[C@@H](C)C[C@H]1OC(=O)c1ccccc1O`, the Potency result is “inactive”.

On to `Cc1c(Cl)cccc1Nc1ncccc1C(=O)O`, for which the Potency entry is “inactive”.

Regarding `CCN(CC)CCOc1ccc2nc(N(C)C)sc2c1`, the Potency entry is “inactive”.

Take `CC1=CCC2CC1C2(C)C` (stereo not given): the Potency result is “inactive”.

`CCN1\C(=C/C=C/C=C/c2sc3ccccc3[n+]2CC)Sc2ccccc21`: the Potency is 11.2 µM (active).

For `CC(C)C[C@H](NC(=O)[C@@H](COC(C)(C)C)NC(=O)[C@H](Cc1ccc(O)cc1)NC(=O)[C@H](CO)NC(=O)[C@H](Cc1c[nH]c2ccccc12)NC(=O)[C@H](Cc1cnc[nH]1)NC(=O)[C@@H]1CCC(=O)N1)C(=O)N[C@@H](CCCN=C(N)N)C(=O)N1CCC[C@H]1C(=O)NNC(N)=O`, the Potency entry was “inactive”.

With `CC(C)(C)c1ccc2c(S(=O)(=O)O)c(C(C)(C)C)ccc2c1`, the Potency entry was “inactive”.

On to `C=Cc1ccc(S(=O)(=O)O)cc1`, for which the Potency result is “inactive”.

With `C=C1CC[C@H](O)C/C1=C\C=C1/CCC[C@]2(C)[C@@H]([C@H](C)CCCC(C)C)CC[C@@H]12`, the Potency entry was “inactive”.

Turning to `CC(C)CCC[C@@H](C)[C@H]1CC[C@H]2[C@@H]3CC=C4C[C@@H](O)CC[C@]4(C)[C@H]3CC[C@]12C`, the Potency entry was “inactive”.

`C=CCCCCCCCCC(=O)OC`: the Potency entry is “inactive”.

In the case of `CO[C@@]1(NC(=O)C2SC(=C(C(N)=O)C(=O)O)S2)C(=O)N2C(C(=O)O)=C(CSc3nnnn3C)CS[C@@H]21` (stereo not given in full), the Potency is 7.08 µM (active).

On to `COc1ccc(C(=O)/C(Br)=C\C(=O)O)cc1`, for which the Potency result was “inactive”.

`CC(O)[C@@H]1NC(=O)[C@H](Cc2ccccc2)NC(=O)[C@H](C(C)O)NC(=O)[C@H](CCCCN)NC(=O)[C@H](Cc2c[nH]c3ccccc23)NC(=O)[C@H](Cc2ccccc2)NC(=O)[C@H](Cc2ccccc2)NC(=O)[C@H](CC(N)=O)NC(=O)[C@H](CCCCN)NC(=O)[C@@H](NC(=O)CNC(=O)[C@H](C)N)CSSC[C@@H](C(=O)O)NC(=O)[C@H](CO)NC1=O` (stereo not given in full): the Potency result was “inactive”.

On to `CC/C=C\C/C=C\C/C=C\CCCCCCCC(=O)O`, for which the Potency result is “inactive”.

`O=C(O)CN(CC(=O)O)CC1=CC2C(=CC1=O)Oc1cc(O)c(CN(CC(=O)O)CC(=O)O)cc1C21OC(=O)c2ccccc21` (stereo not given): the Potency was 0.891 µM (active).

As for `CS(=O)(=O)c1ccc([C@@H](O)[C@@H](COC(=O)CN)NC(=O)C(Cl)Cl)cc1`, the Potency entry is “inactive”.

Consider `CC(CN(C)C)CN1c2ccccc2Sc2ccc(C(F)(F)F)cc21` (stereo not given), for which the Potency was 11.2 µM (active).

Regarding `O=P(O)(O)OP(=O)(O)OP(=O)(O)O`, the Potency result was “inactive”.

For `Oc1cc(O)cc(O)c1`, the Potency entry was “inactive”.

Consider `COc1cc(S(C)=O)ccc1-c1nc2ncccc2[nH]1` (stereo not given), for which the Potency result is “inactive”.

For `CC12CCC(C1)C(C)(C)C2=O` (stereo not given), the Potency entry is “inactive”.

`O=C(CCCN1CCN2CCCC2C1)c1ccc(F)cc1` (stereo not given): the Potency result was “inactive”.

As for `OCCN1CCN(CC/C=C2/c3ccccc3Sc3ccc(Cl)cc32)CC1`, the Potency is 1.58 µM (active).

Consider `CO/N=C(\C(=O)N[C@@H]1C(=O)N2C(C(=O)O)=C(CSC(=O)c3ccco3)CS[C@H]12)c1csc(N)n1`, for which the Potency entry was “inactive”.

As to `CC(C)[C@H](N)C(=O)OCC(CO)OCn1cnc2c(=O)[nH]c(N)nc21` (stereo not given in full), the Potency result was “inactive”.

Regarding `CC[C@H](C)CCCCC(=O)N[C@@H](CCN)C(=O)N[C@H](C(=O)N[C@@H](CCN)C(=O)N[C@H]1CCNC(=O)[C@@H]([C@H](C)O)NC(=O)[C@H](CCN)NC(=O)[C@H](CCN)NC(=O)[C@H](CC(C)C)NC(=O)[C@@H](CC(C)C)NC(=O)[C@H](CCN)NC1=O)[C@@H](C)O` (X2-[Dab]T[Dab][Dab][Dab][dL]L[Dab][Dab][dT]; lactam 4-C), the Potency entry is “inactive”.

Take `FC(F)OC(Cl)C(F)(F)F` (stereo not given): the Potency result was “inactive”.

Turning to `Cc1ncc(COP(=O)(O)O)c(CN)c1O`, the Potency result was “inactive”.

As for `C=C1CC[C@H](O)CC1=C/C=C1\CCC[C@]2(C)[C@@H]([C@H](C)/C=C/[C@H](C)C(C)C)CC[C@@H]12`, the Potency result was “inactive”.

For the molecule `Cc1ncc(C[n+]2csc(CCO)c2C)c(N)n1`, the Potency entry is “inactive”.

On to `Cc1ccc(S(=O)(=O)O)cc1C`, for which the Potency entry is “inactive”.

Turning to `CN1C(C(=O)Nc2ccccn2)C(=O)c2sc(Cl)cc2S1(=O)=O` (stereo not given), the Potency result is “inactive”.

Regarding `Cc1c(N)nc([C@H](CC(N)=O)NC[C@H](N)C(N)=O)nc1C(=O)N[C@H](C(=O)N[C@H](C)[C@@H](O)[C@H](C)C(=O)N[C@H](C(=O)NCCc1nc(-c2nc(C(=O)NCCCCN=C(N)N)cs2)cs1)[C@@H](C)O)[C@@H](O[C@@H]1O[C@@H](CO)[C@@H](O)[C@H](O)[C@@H]1O[C@H]1O[C@H](CO)[C@@H](O)[C@H](OC(N)=O)[C@@H]1O)c1cnc[nH]1`, the Potency result is “inactive”.

Take `C[Si](C)(C)O[Si](C)(C)C`: the Potency result is “inactive”.

`O=C(O)c1ccc(NC2OC[C@@H](O)[C@H](O)[C@H]2O)cc1` (stereo not given in full): the Potency result was “inactive”.

Turning to `CO/N=C(\C(=O)N[C@@H]1C(=O)N2C(C(=O)O)=C(CSc3nnnn3C)CS[C@H]12)c1csc(N)n1`, the Potency entry was “inactive”.

As for `C=C1c2c(Cl)ccc(O)c2C(O)=C2C(=O)[C@]3(O)C(O)=C(C(N)=O)C(=O)[C@@H](N(C)C)[C@@H]3[C@@H](O)[C@H]12`, the Potency entry was “inactive”.
